HCV inhibitor – qHTS Assay for Inhibitors of Hepatitis C Virus (HCV). Huh7.5.1 HCVcc-Cre infection, luciferase reporter, 44 h. 3.4% of 340,000 active. AID 651820, 2012. Potency, µM (titrated, usually from 41.8 µM), usual class: inhibitors; active = well fitted inhibition curve with a large enough effect; inconclusive = small, poorly fitted or top-dose-only effect, or another doubt; inactive = no such curve, though single readings can be large or run the other way
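1,000 cells/well; 4 h culture; + compound; + HCVcc-Cre (~0.5 moi); 44 h; luciferase substrate, RT 15 min; read 15 sec.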
FMDV antiviral – High Throughput Screening for Foot and Mouth Disease Virus Antivirals. Potency, µM (highest dose often 57.9 µM), most hits filed as inhibitors. 1.2% of 410,000 active. FMDV antiviral cell-based qHTS; calls by dose curve; tested in HEK293T cells; note: read-out not given here; nearly all actives have a fitted effect of over 45% in size
Lassa entry inh – qHTS for Inhibitors of binding or entry into cells for Lassa Virus; Lassa virus pseudotype entry inhibition, cell reporter; 1.2% of 300,000 active; AID 540256, 2011; Potency, µM (doses to about 37.9 µM), usual class: inhibitors; calls by dose curve; tested in HEK293 cells; note: nearly all actives have a fitted effect of over 50% in size
Shiga inhibitor – A qHTS for Small Molecule Inhibitors of Shiga Toxin. Vero cells, Shiga toxin protein synthesis inhibition reporter. inhibition, % at 38.7 µM. 9.2% of 290,000 active. AID 2315, 2010; in the data active = inhibition mostly above about 28%, no sharp cut-off; inactive = mostly below about 43%
MARV entry inh – qHTS for inhibitors of binding or entry into cells for Marburg Virus | Marburg virus pseudotyped entry inhibition, cell reporter | Potency, µM (titrated, usually from 37.8 µM), most hits filed as inhibitors | 1.8% of 300,000 active | AID 540276, 2011; calls by dose curve; tested in HEK293 cells
Cycloheximide cs – Cycloheximide Counterscreen for Small Molecule Inhibitors of Shiga Toxin; 12% of 300,000 active; cell reporter, cycloheximide protein synthesis inhibition counterscreen; max response, %; AID 2314, 2010; in the data active = max response mostly above about 13%, no sharp cut-off; inactive = mostly below about 14%; note: read at 38.3 µM for the half of the compounds with a filed dose
Hits are given with their value; - = inactive; ? = inconclusive; . = no result shown; [ ] = dose if it differs, or a comment. Sampled rows, rich in hits. Any-hit rate of the full collection: about 13%.

SMILES	HCV inhibitor	FMDV antiviral	Lassa entry inh	Shiga inhibitor	MARV entry inh	Cycloheximide cs
CC1=NN(c2nc(-c3ccc(C)cc3)cs2)C(=O)C1N=Nc1ccc(C(N)=O)cc1 (stereo not given)	2.8µM	-	4.6µM	-	6.5µM	15
CCCc1cc(=O)[nH]c(Nc2ccc(C)c(O)c2)n1	.	-	-	.	-	.
O=C(NCc1ccccc1)c1cc(-c2ccco2)on1	-	-	-	65	-	34
NC(=O)N1CC(O)CC1C(=O)Nc1ccc(Cl)c(Cl)c1 (stereo not given)	-	-	-	-	-	-
O=C(CN1CCN(c2ccc(F)cc2)CC1)c1cccs1	-	-	-	-	-	-
COc1cc(NC(=O)C2CCCO2)c(OC)cc1NC(=O)c1ccccc1 (stereo not given)	?	-	-	-	-	-
CCOC(=O)c1cccc(N/C=C/C(=O)c2ccc(OC)c(OC)c2)c1	?	-	-	98	?	27
Cc1cnc(NC(=O)CCN2C(=O)C3CCCCC3C2=O)s1 (stereo not given)	-	-	-	-	-	-
CS(=O)(=O)Nc1ccc(-c2n[nH]c(=S)n2-c2ccccc2)cc1	-	.	-	-	-	-
CN1CCN(/N=C/c2ccc(-c3ccccc3)cc2)CC1	-	-	?	63	?	49
O=C(Nc1cccc(S(=O)(=O)N2CCCCC2)c1)c1ccc2ccccc2n1	?	-	-	-	-	25.2
Clc1ccccc1CSc1ncn(-c2ccccc2)n1	-	-	?	69.6	?	42.4
CCn1c(/C=C2\C(=O)Nc3ccccc32)nc2ccccc2c1=O	?	22µM	?	-	?	-
Cc1ccsc1/C=N/NC(=O)c1sccc1C	-	-	?	95	?	53
O=C(O)c1ccncc1	.	-	.	.	.	.
CC(C)N1CCC(NC(=O)Nc2ccc3c(c2)OCO3)CC1	-	-	-	-	-	28.7
COc1ccc(-c2cccc([C@H]3[C@@H]4C=CCC[C@@]4(C)C(=O)N3Cc3ccccc3)c2)cc1	?	?	.	-	.	-
CCCCS(=O)(=O)CC(O)CSc1nc(-c2ccc(C)cc2)cc(-c2ccccc2)c1C#N (stereo not given)	.	-	?	.	.	.
COc1ccccc1CNc1ccc(CNc2ncn[nH]2)cc1	-	-	.	-	.	-
Cc1nn2c(=O)c(NC(=O)c3ccc(F)cc3)cnc2s1	-	-	-	-	-	-
N#C/C(=N\Nc1ccc(Cl)cc1)C(=O)c1ccccc1	22µM	?	?	-	11µM	-
CSc1ccccc1OCc1cc(C(=O)NCCCn2nc(C)cc2C)no1	-	-	-	-	-	-
CCC(=O)N1CCc2cc(Br)cc(S(=O)(=O)CCC(=O)N3CCN(c4ccccc4F)CC3)c21	.	-	-	.	-	.
CC1(C)CC(=O)c2cnc(N3CCN(c4ccccc4)CC3)nc2C1	-	?	-	-	-	-
Cc1ccc(NC(=S)NNC(C)(C)C)cc1	-	-	-	40.8	?	34.1
SMILES	HCV inhibitor	FMDV antiviral	Lassa entry inh	Shiga inhibitor	MARV entry inh	Cycloheximide cs
Cc1ccc(NC(=O)c2nnn(Cc3cccc(C(F)(F)F)c3)c2N)c(C)c1	.	-	?	.	-	.
CN(C)CC(C)(C)CNC(=O)C1CCN(CCCc2ccccc2)CC1	13µM	-	.	-	.	-
O=C(Nc1ccc2c(c1)CCC2)Nc1ccc2c(c1)OCO2	-	-	.	133.9	.	47.3
O=C(NCc1ccco1)c1cc(-c2cccs2)nc2ccccc12	?	-	-	-	?	13.4
CC(C)(C)c1ccc(/C=C(\C#N)C(=O)NCCN2CCOCC2)cc1	?	?	?	-	-	-
Cn1/c(=N/NC(=O)c2cccc(OC(F)F)c2)sc2ccccc21	?	-	?	-	?	-
COCCN(C(=O)CCl)C(C(=O)NC1CCCCC1)c1ccccc1C (stereo not given)	?	20µM	?	-	8.9µM	-
COCCC(=O)N1CCc2c([nH]c3ccccc23)C1C(C)(C)C (stereo not given)	-	-	-	-	-	-
Cc1ccc2c(c1)-c1cc(C)nn1C(c1sccc1C)N2 (stereo not given)	4µM	-	-	-	-	-
O=C1N=C(N2C=CC(=C3C=CNC=C3)C=C2)/C(=C/N=NC(=O)c2ccccc2O)S1	-	-	.	54	.	26
COc1ccc(OC)c2c1cc(C(=O)N[C@H](C(=O)N1CCC[C@H]1C(=O)O)C(C)C)n2C	-	-	.	-	.	-
COc1ccc(NC(C)C(=O)N/N=C/c2ccccc2OCc2cccc(Br)c2)cc1 (stereo not given)	11µM	-	11µM	-	?	-
COc1ccc(S(=O)(=O)N2Cc3ccccc3CC2C(=O)Nc2cccc(C)c2)cc1OC (stereo not given)	.	-	-	.	-	.
CCOC(=O)c1ccc(NC(=S)NC(=O)C2CCCC2)cc1	-	-	-	-	-	27
CCOC(=O)CCc1c(C)c2ccc(OC3CCCCC3=O)cc2oc1=O (stereo not given)	-	?	-	-	-	21.1
CCC(C)NC(=S)N(CCc1ccccc1)Cc1cc2cc(OC)c(OC)cc2[nH]c1=O (stereo not given)	-	?	?	-	?	-
COc1ccccc1C(=O)Nc1nc2ccccc2[nH]1	-	1µM	?	-	?	-
Cc1cc(NC(=O)NC(=O)c2ccccc2F)no1	-	-	-	77	?	32
Cn1cc(CNCC2CCCO2)c(-c2ccc(Oc3ccccc3)cc2)n1 (stereo not given)	-	-	-	-	?	-
COc1ccc(N2CCN(C(=S)NC(=O)c3cccs3)CC2)c([N+](=O)[O-])c1	-	-	?	-	-	-
CN(C)C(=O)c1cccc(-c2cnc3c(NC=O)cc(-c4cccc(C(F)(F)F)c4)cn23)c1	.	32µM	.	.	.	.
Cc1cc(NCc2ccccn2)n2ncc(-c3ccc(Cl)cc3)c2n1	?	-	-	48	?	29
Cc1ccc(NC(=O)C2C3CCCCC32)cc1[N+](=O)[O-] (stereo not given)	-	-	.	58	.	48
N#Cc1ccsc1NC(=O)CCN1CCN(C(c2ccccc2)c2ccccc2)CC1	?	-	?	-	10µM	-
COc1cc(C2NC(=O)NC(C)=C2C(=O)OC2CCC(C)CC2)ccc1O (stereo not given)	-	-	.	-	.	-
SMILES	HCV inhibitor	FMDV antiviral	Lassa entry inh	Shiga inhibitor	MARV entry inh	Cycloheximide cs
COc1ccccc1Nc1ncnc2sccc12	-	-	.	-	.	-
NC(=O)Cc1nc(-c2ccc(Br)cc2)cs1	-	-	-	37	-	-
Cc1c(Cl)cccc1NC(=O)CN1CCC(C(O)(c2ccccc2)c2ccccc2)CC1	?	?	?	-	?	-
COc1ccc(Nc2oc(COc3ccccc3F)nc2C#N)cc1	-	-	.	-	.	-
COc1ccccc1NC(=O)c1nc(SCc2ccc(F)cc2)ncc1Cl	.	-	-	.	-	.
COc1ccc(OC)c(-c2cc(C3CCN(c4ncccc4[N+](=O)[O-])CC3)[nH]n2)c1	11µM	?	?	-	?	-
CC1=C(C(=O)Nc2cc(Cl)ccc2C)C(c2sccc2C)n2ncnc2N1 (stereo not given)	.	-	-	.	.	.
CCC1CCCCN1C(=O)COc1ccc(N(C)S(=O)(=O)c2ccc(C)cc2)cc1 (stereo not given)	10µM	?	.	-	.	-
